Results published in the supplement of paper PMC11417369.
Over roughly 25,000 sequences, “ln(normalized median fluorescence intensity)” has its median near 9.7; the highest 2% begin near 11. The full list was thinned out, with the highest values kept by preference.

The sequences below were run on PfAP2-HC AP2 domain (GST-tagged) (assay: gcPBM binding intensity (ln(normalized median fluorescence intensity)); higher = stronger DNA binding).
Outline: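 An Agilent 4 × 180k array of primer-extended double-stranded 36-bp intergenic genomic probes, with negative controls, was incubated for 1 h with GST-tagged P. falciparum DNA-binding domains expressed in E. coli. Alexa488 anti-GST antibody detected bound protein, scanned at 488 nm. Binding intensity is the highest Masliner-normalised natural-log median intensity across replicate spots of either probe orientation.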

Sequence	gcPBM binding intensity (ln)
TATAAAAGGAAACACACACACATATATATATATATA [CACACA_site939]	10.5
TGAACATACATCAAAAGTACAAACTCGCATGTTATA [XGTACX_site3320]	9.67
AAAATAAAATAAAACACAAAAAAATAAAACAAAATA [CACACA_negctrl_site16]	9.78
GCCGCACCCAGATACGCACACAAGAAAAAAATATTC [CACACA_site3456]	9.8
TACAAATATGGACACACACACATATTTATATTTATA [CACACA_site6420]	11
AAAATGAACTCACGAGCACACACACCCATATATATA [CACACA_site8247]	10.3
AATACATAATAACATGTACACACATTCTTCTATAAA [CACACA_site9344]	9.82
TATGTGTATTTATTTGCATGTTGGTTGTATTTTTTC [TGCATGCA_site479]	10.4
ATATATATTATCATTGTGCACTTATTTATATACCTT	10
ATGAAAAAATTTATATGTACTTAAAATATAATCATA [XGTACX_site1228]	9.33
CACACCCACAGACACACACACACATATATAATATAT [CACACA_site594]	11.4
CTATGAACACACACATGTACATATATTAACTCGCTA [XGTACX_site8805]	9.98
ATTTTTTCTTTTCGATGTACCCTTCTTATTCTTTAT [XGTACX_site3782]	10.1
AAAGAAAGAAAACACACACACATATATATATATCAA [CACACA_site3743]	10.9
TTATAATTATATACATGTACATATAATACATATATA [XGTACX_site8904]	9.46
TATATAAACACGTACACACACATATCTGTATTTATA [CACACA_site5858]	10.4
AAAAAAGAAAAAAGGACACACATAAATATACACCCG [CACACA_site5590]	10.2
AAAAAAAAAACAAATACACACGCACCCAAAAAAAAA [CACACA_site8166]	10.2
TACATATACAGACACACACACACACCCCCACAAAAA [CACACA_site495]	10.8
TCATAAAGAACAAAGTGTACCTATATATTACATACA [XGTACX_site7595]	9.59

Sequence	gcPBM binding intensity (ln)
TTTTCTAAAAAAAGTTGTACATCTTATTTATATTAT [XGTACX_site295]	9.63
AAGAAATAAATACATACACACATATATATATATATA [CACACA_site3362]	10.3
TATATATATATATATACACACACACCCATATATATA [CACACA_site8812]	10.3
TACATACATACATACACACACACATCTATATTTATA [CACACA_site6171]	10.6
TTTTTAAAATATTTAACACACAATTTTAATGCATAA [CACACA_site6036]	9.61
AAAAAAAAAAAACACACACACAAAATAAACAAACAA [CACACA_site2721]	10.5
TATATACACATATATAAACACACAAAAAAAAAAAAA [CACACA_site8626]	9.82
CTTATCAAAAAAAAAGCATGCCACAGGCAAAAGGTA [TGCATGCA_site574]	9.71
ATATATATTATGTGTGTGCACTTTTGTTATTATTAT	10.2
ACTTGACACCAACACACACACATATATAAAAAAAAA [CACACA_site756]	11
ATATTAAGTTTTATTACACACTCTCAATTTTTATTT [CACACA_site4206]	9.87
TTATTAAGTAAATCACATTTAATTTTTTTTTTTTTT [CACACA_negctrl_site1280]	9.27
TAACAATATCTAGATACACACACATATCTCTCAATC [CACACA_site8122]	10.4
TACAGATACAGATACACACACACACCGAAATAAATA [CACACA_site4865]	11
TGTATTTATTAATGTACACACATGCGTATGTTCGTT [CACACA_site5892]	9.96
ATCAAATAATAGCAAACACACAAAAAATAAAAAAAA [CACACA_site4146]	9.93
AAAATACAGAAACACACACACACACCCATATATATA [CACACA_site3559]	10.7
AATTTTTTATTAAACACACAAACATATATATATATA [CACACA_site1937]	9.66
TATACACATAGACACACACACATACACGCACATACA [CACACA_site6908]	10.7
CCCACAGACGGACACACACACACACCGACACATATA [CACACA_site4356]	11

Sequence	gcPBM binding intensity (ln)
AAACTATTCACTATAATACATTAGAAGTGAATAAAA [TGCATGCA_negctrl_site498]	9.64
AAACTTGACGGACACACACACACATATATAAAAAAA [CACACA_site4577]	11.6
TGATTATAGACACGCGCACACACAACAAAAAAAAAA [CACACA_site9179]	10.1
ATAAAAATGGTGTTAACACACACATATATATATATA [CACACA_site8089]	9.83
AATAAATTGAAACACACACACACATATATATATATA [CACACA_site848]	11.2
TCAATAATAAAAAACACACACAAAAAAAAATAATTA [CACACA_site2798]	10.2
TAAATACAGACATATACACACATATATATATATATA [CACACA_site4382]	9.75
CACAAGAAAGTTCACACACACACATATATATATATA [CACACA_site6009]	10.1
AAAACAGACAAACACACACACACATATATATATATA [CACACA_site3393]	10.6
AACACGCGCAGACACACACACACACCCACATATATA [CACACA_site2205]	10.6
ATTCTATATGTTACATAAACCTATATTTTTTTTTTT [CACACA_negctrl_site860]	9.58
ATAATATGAAAACACACACACACACTAATAAAAAAA [CACACA_site8617]	11.5
ATTATACACCCGCGCACACACAACAAAAAAAAAAAA [CACACA_site5871]	11.1
ATATATATATATATGTGTACTAATAAGGTTAAATAA [XGTACX_site1535]	9.85
TATAAAAAAAAAAAAAAAAAAAAAAATATATATATA [CACACA_negctrl_site817]	9.34
ATATAATTATAAAATAAACACACATATATATTTATA [CACACA_site8039]	9.91
ATTAGTATTAGATGATGTACATTTATATTGAAATAT [XGTACX_site8537]	9.63
AAGCAAACATATTAATGTACACACACCCACACACAA [XGTACX_site5806]	11.1
